FMDV antiviral: antivirals against foot and mouth disease virus; FMDV antiviral cell-based qHTS; Potency, µM (titrated, usually from 57.9 µM), actives largely listed as inhibitors; hit rate 1.2% among 410,000; AID 1159524; calls by dose curve; tested in HEK293T cells; further: read-out not given here; nearly all actives have a fitted effect of over 45% in size
Lassa entry inh: Lassa virus entry inhibition; Potency, µM (doses to about 37.9 µM), hits mostly inhibitors; hit rate 1.2% among 300,000; Lassa virus pseudotype entry inhibition, cell reporter; calls by dose curve; tested in HEK293 cells; further: nearly all actives have a fitted effect of over 50% in size
HCMV inh: blocks human cytomegalovirus replication; activity change, negative = inhibition, % at 57.5 µM; hit rate 4.5% among 410,000; HFF cells, HCMV-luciferase reporter, 72 h; active compounds read low; in the data active means activity change below about -60%; inconclusive means no clear call, values can overlap the other calls; inactive means above about -39%
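Inhibition of viral replication was scored as loss of reporter luminescence in HFFs infected with HCMV-luciferase (MOI 1 PFU/cell) for 72 h; compounds tested at 2 doses, normalized to buffer and Salinomycin controls.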
HCV inh: inhibitors of hepatitis C virus infection; AID 651820; Potency, µM (titrated, usually from 41.8 µM), most hits filed as inhibitors; hit rate 3.4% among 340,000; Huh7.5.1 HCVcc-Cre infection, luciferase reporter, 44 h; active means well fitted inhibition curve with a large enough effect; inconclusive means small, poorly fitted or top-dose-only effect, or another doubt; inactive means no such curve, though single readings can be large or run the other way
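Luciferase read-out (15 sec integration) after a 15 min room-temperature substrate step quantifies HCVcc-Cre infection. Cells, 1,000 per well, had compound added 4 h post-plating, then virus at ~0.5 moi, and were cultured 44 h.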
MARV entry inh: Marburg virus entry inhibition. Marburg virus pseudotyped entry inhibition, cell reporter. Potency, µM (top dose mostly 37.8 µM), usual class: inhibitors. hit rate 1.8% among 300,000. AID 540276; calls by dose curve; tested in HEK293 cells
Each line names hits and unclear results; the compound was inactive in the other large screens. Compounds with a hit are over-represented: about 7.9% of the library has one in this group of screens.

O=C(CSc1nnnn1-c1ccc(Cl)cc1)Nc1cccnc1Cl	FMDV antiviral inconclusive, HCMV inh -71.1
CCc1ccc(NC(=O)COC(=O)CC2CCCC2)cc1	none
Cc1nc(NCC2CC2)c2nnn(Cc3ccccc3)c2n1	HCV inh inconclusive, MARV entry inh inconclusive
C=CCc1cccc(/C=N/NC(=O)c2ccc3nc[nH]c3c2)c1O	HCMV inh -100.6, HCV inh inconclusive (no result: Lassa entry inh, MARV entry inh)
NN1C(=O)/C(=C\c2ccco2)SC1=S	none
FC(F)(F)c1cccc(-c2nc3nc(Cl)c(Cl)nc3[nH]2)c1	HCV inh 11.2µM (no result: Lassa entry inh, HCMV inh, MARV entry inh)
O=C(OC1CCOC1=O)c1ccccc1C(=O)c1ccc(Cl)c([N+](=O)[O-])c1 (configuration not stated)	HCV inh 11.2µM (no result: Lassa entry inh, HCMV inh, MARV entry inh)
Cc1ccccc1C(=O)N1CCN(c2ccc(NC(=O)c3ccc([N+](=O)[O-])o3)cc2)CC1	FMDV antiviral inconclusive, HCMV inh -98, HCV inh inconclusive, MARV entry inh inconclusive
COc1ccc(C(=O)NCCc2nnc3n2CCN(CC2CC=CCC2)CC3)cc1 (configuration not stated)	none (no result: Lassa entry inh, HCMV inh, HCV inh, MARV entry inh)
CCn1ccnc1CNC(=O)CC1C(=O)NCCN1Cc1ccc(OC)cc1OC (configuration not stated)	none (no result: Lassa entry inh, MARV entry inh)
O=C(c1ccco1)N(CCC(c1ccccc1)c1ccco1)Cc1ccco1 (configuration not stated)	FMDV antiviral inconclusive, MARV entry inh inconclusive
O=[N+]([O-])c1ccc(CNc2ccc(Cl)cc2)s1	FMDV antiviral inconclusive, Lassa entry inh 3.55µM, MARV entry inh inconclusive
CC1S/C(=C(\C#N)C(=O)NCc2ccco2)N(c2ccc(F)cc2)C1=O (configuration not stated)	Lassa entry inh inconclusive, HCMV inh -97
CSc1nnc(N2C(=O)C(O)=C(C(=O)c3ccc(C)o3)C2c2ccc(C)cc2)s1 (configuration not stated)	HCV inh inconclusive (no result: Lassa entry inh, MARV entry inh)
CCCCCCN1C[C@@H](n2cc(-c3ccc(F)cc3)nn2)[C@H](O)C[C@H]1c1ccccc1	MARV entry inh 15.8µM (no result: FMDV antiviral, Lassa entry inh, HCMV inh, HCV inh)
COC(=O)c1ccc(N2CCN(C)CC2)c(NC(=O)c2sc3ccccc3c2Cl)c1	HCMV inh -98.4, HCV inh inconclusive
CCOc1ccccc1CNC(=O)C1CCN(c2nn3cc(-c4ccc(F)cc4)nc3s2)CC1	HCMV inh active (no result: HCV inh, MARV entry inh)
O=C(Nc1ccc(NC(=O)c2ccccc2F)cn1)c1ccco1	Lassa entry inh inconclusive, MARV entry inh 4µM
Cc1ccc(C(=O)c2no[n+]([O-])c2C(=O)c2ccc(C)cc2)cc1	FMDV antiviral inconclusive, HCMV inh -98.5, HCV inh inconclusive
O=C(Nc1ccccc1N1CCN(C(=O)c2ccc(Cl)cc2)CC1)c1ccc([N+](=O)[O-])o1	Lassa entry inh inconclusive, HCV inh inconclusive, MARV entry inh inconclusive (no result: HCMV inh)
C=CCn1c(CCNC(=O)c2ccc(Cl)c(Cl)c2)nnc1SCCOc1ccc(OC)cc1	FMDV antiviral 28µM, HCV inh 10µM, MARV entry inh inconclusive
COc1ccc(-c2cc(C(F)(F)F)n3nc(C(=O)Nc4cc(C)ccc4C)cc3n2)cc1	none (no result: HCV inh)
COCCN1CSC(=S)N(Cc2ccco2)C1	MARV entry inh inconclusive
Cc1c(C(=O)NCCN2CCOCC2)oc2ccc(S(=O)(=O)N3CCCCCC3)cc12	HCMV inh -100.2
COc1ccc(NC(=O)CCNS(=O)(=O)c2cc(Br)ccc2Br)cc1S(N)(=O)=O	HCMV inh inconclusive
CCCNC(=O)c1cc(C2CCCCN2C(=O)c2ccc(C#N)cc2)on1 (configuration not stated)	none (no result: Lassa entry inh, HCV inh, MARV entry inh)
CN1CCC(N(C)S(=O)(=O)c2ccc(NC(=O)COc3ccc(Br)cc3Cl)cc2)CC1	Lassa entry inh 6.3µM, HCV inh 10µM, MARV entry inh 8.9µM
COc1cccc(NC(=O)C2CCN(S(=O)(=O)c3ccc4c(c3)CC(C)N4C(C)=O)CC2)c1 (configuration not stated)	HCMV inh inconclusive, HCV inh inconclusive (no result: Lassa entry inh, MARV entry inh)
O=C1/C(=N\S(=O)(=O)c2cccs2)C([n+]2ccccc2)=C([O-])c2ccccc21	FMDV antiviral 25µM, HCMV inh -66, HCV inh 6.3µM (no result: Lassa entry inh, MARV entry inh)
C=C(C)C(=O)Nc1ccc2c(c1)OCCOCCOCCO2	MARV entry inh 11µM
CCOC(=O)c1cnn(-c2cccc(Cl)c2)c1C1CCN(C(=O)OC(C)(C)C)CC1	FMDV antiviral inconclusive, Lassa entry inh inconclusive (no result: HCV inh)
Clc1ccc(-n2ncc3c(NCCCn4ccnc4)ncnc32)cc1	Lassa entry inh inconclusive, HCV inh 11.2µM, MARV entry inh inconclusive
O=C(CSc1nc2ccccc2c(=O)n1CCCN1CCOCC1)Nc1ccc(F)c(Cl)c1	FMDV antiviral inconclusive, HCV inh 1.78µM (no result: Lassa entry inh, MARV entry inh)
CCOc1ccc(NC(=O)C2CCCN(c3nc(C)cc(C)n3)C2)cc1 (configuration not stated)	MARV entry inh inconclusive
Cc1cccc(OCc2ccc(-c3nc(C#N)c(NCc4cccnc4)o3)o2)c1	MARV entry inh inconclusive (no result: HCV inh)
CCCc1nn(C)c2c1[C@@H](c1cccnc1)C(C#N)=C(N)O2	none (no result: FMDV antiviral, Lassa entry inh, HCMV inh, HCV inh)
CSc1nsc(SCC(=O)Nc2ccc(O)c(C(=O)O)c2)n1	none
Cc1cccc(-n2nc(C)cc2N)c1	none
Cc1ccc(NC(=O)CCNC(=O)c2ccc([N+](=O)[O-])cc2)cc1S(=O)(=O)N(C)C	FMDV antiviral 28µM, Lassa entry inh inconclusive, HCMV inh inconclusive, HCV inh inconclusive, MARV entry inh 10µM
OC1(c2cccc(C(F)(F)F)c2)CCN(c2ncnc3c2[nH]c2ccc(F)cc23)CC1	FMDV antiviral inconclusive, Lassa entry inh 14.1µM, HCMV inh -87.2, HCV inh 0.708µM, MARV entry inh 3.98µM
COc1cc2c(cc1Cl)/C(=C\CCN(C)C)c1ccccc1S2	Lassa entry inh inconclusive, HCV inh inconclusive, MARV entry inh inconclusive
CC(NS(=O)(=O)c1ccc2c(c1)oc(=O)n2C)c1ccccc1 (configuration not stated)	none (no result: Lassa entry inh, MARV entry inh)
Cc1[nH]n(-c2ccccc2)c(=O)c1N=Nc1nccs1	Lassa entry inh inconclusive, HCMV inh -96, HCV inh inconclusive, MARV entry inh inconclusive
COCCCNCCC(CCC(C)C)c1ccc2c(c1)OCO2 (configuration not stated)	Lassa entry inh inconclusive, HCV inh 14µM, MARV entry inh inconclusive
COc1ccc(C(=O)NN/C(=N/S(=O)(=O)c2ccc(C)cc2)c2ccccc2)cc1	Lassa entry inh 8.9µM, MARV entry inh inconclusive
COc1ccc(NC(=O)CN(c2ccccc2)S(=O)(=O)c2ccccc2)c(OC)c1	HCV inh inconclusive (no result: Lassa entry inh, MARV entry inh)
C[C@H]1COC(=O)[C@H](Cc2ccc(F)cc2)C/C=C\C[C@@H](CC(=O)NCCO)C(=O)N1	none (no result: Lassa entry inh, MARV entry inh)
C=Cc1c(C)/c2[n-]/c1=C\c1[n-]c(c(CC)c1C)/C=c1\[n-]c3c(c1C)C(=O)C(C(=O)[O-])C=3c1[n-]c(c(C)c1CCC(=O)[O-])\C=2.[Cu].[Na+].[Na+] (configuration not stated)	Lassa entry inh inconclusive, MARV entry inh 31µM (no result: FMDV antiviral, HCMV inh, HCV inh)
CCCNC(=O)c1nnc2n1CCN(C(=O)c1ccc(F)c(F)c1)C2	none (no result: FMDV antiviral, Lassa entry inh, HCV inh, MARV entry inh)
CCCCCCN1C[C@@H](n2cc(-c3ccc(F)cc3)nn2)[C@H](O)C[C@@H]1c1ccccc1	none (no result: Lassa entry inh, HCV inh, MARV entry inh)
COc1cc(CCC(=O)OCC(=O)Nc2cccc(S(=O)(=O)N(C)C)c2)cc(OC)c1OC	none
CN(C)CCNc1ncnc2c1ncn2[C@H]1CN(Cc2ccc(Cl)cc2)C[C@@H](CO)O1	none (no result: Lassa entry inh, HCV inh, MARV entry inh)

Source: PubChem BioAssay
